Measurements reported in PubChem BioAssay.

experiment: E. coli DRC41 culture turbidity changes, primary screen, E. coli filamentation inducer project, strain DRC41, OD650, 48 h (AID 1152);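 further: E. coli MC1000 strain DRC41 lacking acrAB efflux pump and sulA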; conditions: E. coli DRC41 (acrAB sulA), higher = more signal, called active from +8 up or from −8 down

z-score, inactive:
COc1ccc(O[C@H]2C=C[C@@H](c3ccccc3)O[C@@H]2COC(=O)CCC(C)=NO[C@@H]2O[C@H](COC(C)=O)[C@@H](OC(C)=O)[C@H](OC(C)=O)[C@H]2OC(C)=O)cc1 0.37
CO[C@H]1COC(=O)CC=C[C@H](C)[C@@H](OC)COC(=O)[C@@H](C)NC(=O)CC=C[C@@H]1C 0.0321
CC(C)[C@@H](OCc1ccccc1)[C@H](C)C=NOC[C@@H](O)COCc1ccco1 0.776
CCCCC#C[C@@H]1C=C[C@H](OC(C)=O)[C@@H](COC(C)=O)O1 -0.656
CO[C@@H]1COC(=O)[C@@H](C)COC(=O)[C@@H](C)NC(=O)CC=C[C@@H]1C -0.294
C[C@H]1Cc2c(COc3ccccc3)nc3c(c2CO1)CN(CCOc1ccccc1)CC3 0.49
CCCNC(=O)OC[C@H]1O[C@H](CCON=C(C)CCC(=O)OC[C@H]2O[C@H](c3ccccc3)C=C[C@@H]2Oc2ccc(OC)cc2)C=C[C@@H]1Oc1ccc(OC)cc1 0.3
CCOC(=O)NN=C1C[C@@H](O)[C@@H](O)[C@@H]2[C@@H]3C(=O)N(C(C)(C)C)C(=O)[C@@H]3CC[C@H]12 1.04
C[C@@H](ON=C1[C@H]2CCn3c(=O)n(-c4ccccc4)c(=O)n3[C@H]2[C@H](O)[C@@H]2O[C@H]12)c1cn([C@@H]2COC[C@H]2O)nn1 -0.212
COc1ccc(COC(=O)NN=C2C[C@@H](O)[C@@H](O)[C@@H]3[C@@H]4C(=O)N(C5CCCCC5)C(=O)[C@@H]4CC[C@H]23)cc1 -1.01
CC(=O)OC[C@H]1O[C@H](C#Cc2ccccc2)C=C[C@@H]1OC(C)=O 0.714
O=C1CCCC=C1C(CCc1ccccc1)OC(=O)c1ccc(Br)cc1 (stereo unspecified) -0.303
CCN1C(=O)[C@@H]2[C@H]3C(=CC[C@@H]2C1=O)C1(OCCCO1)[C@H]1O[C@H]1[C@H]3O -0.721
O=C1[C@H]2[C@H]3[C@H](O)[C@H](O)CC(=NOCc4ccccc4)[C@@H]3CC[C@H]2C(=O)N1C[C@@H]1CCCO1 0.516
COC(=O)[C@H]1O[C@@H](c2c(OC)c(OC)c(C)c(OC)c2OC)[C@H](C)[C@@H](O)[C@H]1C 0.855
C#CCCCON=C1C[C@@H](O)[C@@H](O)[C@@H]2[C@@H]3C(=O)N(C(C)(C)C)C(=O)[C@@H]3CC[C@H]12 0.233
C=CC[C@@H]1C=C[C@H](ON=C(C)CCN2CCc3nc(-c4ccccc4)c(-c4ccccc4)cc3C2)[C@@H](CO)O1 0.418
CC(C)=CCCC(C)=CCON=C1C[C@@H](O)[C@@H](O)[C@@H]2[C@@H]3C(=O)N(Cc4ccccc4)C(=O)[C@@H]3CC[C@H]12 -0.169
C[n+]1ccc(-c2ccc(CO)cc2)cc1 0.209
CC(C)=CCCC(C)=CCON=C1C[C@@H](O)[C@@H](O)[C@@H]2[C@@H]3C(=O)N(c4cccc(Oc5ccccc5)c4)C(=O)[C@@H]3CC[C@@H]12 -1.15
CO[C@@H]1COC(=O)[C@H](CCSC)NC(=O)CC=C[C@@H](C)COC(=O)[C@H](C)NC(=O)CC=C[C@H]1C 0.675
CON=CC[C@@H]1C=C[C@H](OC(C)=O)[C@@H](COC(C)=O)O1 -2.1
CC(C)CON=C1C[C@@H](O)[C@@H](O)[C@@H]2[C@@H]3C(=O)N(c4ccc(F)cc4F)C(=O)[C@@H]3CC[C@H]12 -0.619
CC(C)(C)N1C(=O)[C@H]2[C@H]3[C@H](O)[C@H](O)CC(=NOCc4ccccc4)[C@H]3CC[C@H]2C1=O 0.254
C[C@@H](c1ccccc1)N1C(=O)[C@H]2[C@H]3[C@H](O)[C@H](O)CC(=NOCc4ccccc4)[C@H]3CC[C@H]2C1=O 0.331
CCOC(=O)[C@H](Cc1ccccc1)NC(=O)CCC1CC(OC(=O)NCc2cccc3ccccc23)CC2(CCCC(COC(=O)NCC(c3ccccc3)c3ccccc3)O2)O1 (stereo partly specified) -0.0812
